# PMC5540273 (PLoS ONE, 2017)
# pKd: −log10 of the molar value.
# Experiments:
# [1] = system: AAK1; conditions: concentration: 1 μM, replicates: in singlicate; n = 1
# [2] = system: ABL1-nonphosphorylated; conditions: concentration: 1 μM, replicates: in singlicate; n = 1
# [3] = system: ABL1-phosphorylated; conditions: concentration: 1 μM, replicates: in singlicate; n = 1
# [4] = system: ABL2; conditions: concentration: 1 μM, replicates: in singlicate; n = 1
# [5] = system: ACVR1B; conditions: concentration: 1 μM, replicates: in singlicate; n = 1
# [6] = system: ACVR1; conditions: concentration: 1 μM, replicates: in singlicate; n = 1
# [7] = system: ACVR2A; conditions: concentration: 1 μM, replicates: in singlicate; n = 1
# [8] = system: ZAK
# [9] = system: T1, p38-alpha
# T1 construct: gene MAPK14
# [10] = system: T2, p38-beta
# T2 construct: gene MAPK11
# 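Wherever %Inh is given: KINOMEscan kinase panel screen.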
# 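Wherever pKd is given: kd values determined as follow-up on hits from a single-replicate KINOMEscan panel screen.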
SMILES,%Inh [1],%Inh [2],%Inh [3],%Inh [4],%Inh [5],%Inh [6],%Inh [7],pKd [8],pKd [9],pKd [10]
COC(=O)c1c(-c2ccccc2)c2cc(C(=O)O)ccc2c(=O)n1Cc1ccccc1,3%,77%,7%,7%,9%,0%,36%,,,
Cl.NC(=O)c1cccc(Nc2nccc(Nc3ccc(Oc4cccc(Cl)c4)c(Cl)c3)n2)c1 [GW659008],14%,0%,0%,20%,0%,29%,0%,,,
Cc1csc(-c2nc(Nc3ccncc3)c3ccccc3n2)n1 [GW869640],31%,31%,15%,7%,94.7%,0%,3%,,,
Cc1cccc(-c2cc(Nc3ccncc3)c3ccccc3n2)n1 [GSK223675],12%,0%,0%,0%,88%,0%,0%,< 5.00,,
CCn1c(-c2cccnc2O)nc2cnccc21 [SB-736715],0%,43%,0%,4%,0%,0%,0%,,,
Cc1cc(N2Cc3ccccc3C2)nc(Nc2ccc(S(=O)(=O)N3CCOCC3)cc2)n1.Cl [GSK1669917],1%,0%,0%,0%,0%,2%,0%,,,
CCCc1ccc(S(=O)(=O)NC2CCN(c3ccnc(Nc4ccc(F)cc4)n3)C2)cc1 (stereo not drawn) [GSK1379715],1%,0%,0%,6%,0%,16%,0%,,,
Cn1ccc2ncnc(Oc3cccc(C(=O)Nc4ccccc4)c3)c21,22%,0%,0%,0%,1%,100%,0%,,,
Cn1ccc2ncnc(Oc3ccc(Nc4nc5ccccc5[nH]4)cc3)c21,21%,45%,2%,4%,0%,0%,10%,,,
Cc1cc(NCC(c2ccccc2)c2ccccc2)nc(NCc2ccc(C(F)(F)F)cc2)n1 [GW497681],0%,0%,0%,0%,0%,0%,0%,,,
COC(=O)c1c(-c2ccccc2)c2cc(OC)ccc2c(=O)n1Cc1ccccc1,22%,66%,0%,12%,0%,0%,0%,,,
Cc1cccc(-c2nc(-c3ccc(S(C)(=O)=O)cc3)sc2-c2ccnc(NCCc3ccccc3)c2)c1,12%,90.7%,21%,0%,8%,0%,0%,,5.72,
Cc1ccc(NC(=O)Nc2cc(C(C)(C)C)nn2-c2ccccc2)cc1 [GSK1014915],0%,0%,2%,14%,0%,7%,6%,,7.24,6.27
O=C(Nc1n[nH]c2nc(-c3nccs3)c(Br)cc12)C1CC1 [SB-742251],15%,0%,22%,7%,0%,6%,0%,,,
Clc1cc(Cl)cc(Nc2ccnc(Nc3cc(Cl)cc(Cl)c3)n2)c1 [GSK175726],0%,68%,51%,29%,28%,58%,0%,,,
Cc1c(O)cccc1Nc1ccnc2ccc(C(F)(F)F)cc12.Cl [GW466413],0%,42%,70%,43%,0%,73%,13%,,,
CC(=O)Nc1nc2cnc(Nc3cc(NC(=O)c4cccc(CCC#N)c4)ccc3C)nc2s1,6%,94.8%,29%,29%,0%,0%,0%,,,
Cc1cccc(-c2nc(C)cc(Nc3ccncc3)n2)n1 [GSK257997],99.8%,0%,0%,6%,78%,15%,0%,,,

SMILES,%Inh [1],%Inh [2],%Inh [3],%Inh [4],%Inh [5],%Inh [6],%Inh [7],pKd [8],pKd [9],pKd [10]
COc1ccccc1CNC(=O)c1cc(C(=O)c2ccccc2C)c[nH]1 [GSK364507],2%,0%,0%,21%,0%,0%,0%,,6.57,
Cl.O=C(Nc1cccc(-c2nn3ncccc3c2-c2ccnc(Nc3cccnc3)n2)c1)c1c(F)cccc1F [GSK312879],0%,0%,0%,21%,0%,0%,0%,,,
C[C@@H]1CCCCN1c1cc(-c2ccc3c(N)n[nH]c3c2)nc(N)n1 [GSK2258759],43%,0%,0%,0%,0%,24%,0%,,5.68,
COc1cccc(-c2cc(-c3c[nH]nc3-c3ccccn3)ccn2)c1 [GW680338],4%,0%,3%,0%,50%,24%,9%,,,
CN(C)CCN(C)C(=O)c1cc(-c2ccncc2)c(-c2ccc(Cl)c(O)c2)o1.Cl.Cl [SB-710397],6%,2%,6%,17%,0%,0%,0%,,6.13,
O=C(Nc1n[nH]c2nc(-c3nccs3)c(Br)cc12)C1CCCC1 [SB-742609],15%,7%,1%,25%,0%,7%,0%,,,
Cc1cccc(-c2nc(Nc3ccncc3)c3ccccc3n2)n1 [GW855857],2%,39%,28%,22%,94.3%,15%,24%,,,
CC(C)(C)c1ccc(C(=O)Nc2cn3cc(-c4cccnc4)ccc3n2)cc1,25%,50%,37%,20%,13%,21%,0%,,,
COc1cccc(NC(=O)NC2CCN(c3ccnc(Nc4ccc(F)cc4)n3)C2)c1 (stereo not drawn) [GSK1379721],5%,0%,0%,0%,0%,0%,100%,,,
O=C(Nc1ccc2c(c1)OCO2)NC1CCN(c2ccnc(Nc3ccc(F)cc3)n2)C1 (stereo not drawn) [GSK1379724],12%,0%,0%,9%,0%,0%,0%,,,
O=C(Nc1n[nH]c2cc(-c3cccc(F)c3F)ccc12)C1CC1 [SB-733894],100%,45%,40%,0%,21%,24%,17%,,,
COc1cc2nccc(Nc3ccc(NC(=O)c4ccc(C)cc4)c(O)c3)c2cc1OC.Cl [GW440132],12%,28%,0%,16%,13%,0%,0%,,,
CC(C)(C)c1ccc(C(=O)Nc2cn3cc(Cl)ccc3n2)cc1,0%,35%,0%,0%,0%,0%,0%,,,
Nc1nc(-c2nccs2)c(-c2ccnc3ccccc23)s1 [GW693542],8%,0%,6%,15%,14%,10%,0%,,,
COc1ccccc1-c1ccc2c(NC(=O)C3CC3)n[nH]c2n1 [SB-711239],9%,0%,88%,0%,18%,0%,29%,,,
O=C(O)COc1ncnc2cc(-c3ccc4[nH]ncc4c3)sc12,52%,33%,7%,0%,31%,1%,4%,,,
Nc1ncnc2[nH]c(-c3ccccc3)nc12 [AH5015],0%,7%,44%,19%,0%,37%,7%,,,
